The values below come from PubChem BioAssay (Tox21).

Records with an inconclusive call do not appear. The source holds several records for some structures; these can differ, active in one and inactive in another. Calls of active or inactive are those of the source. Unless noted, the call rests on the fitted dose curve.

A short description of experiment [1]: Nuclear factor erythroid 2-related factor 2/antioxidant responsive element (Nrf2/ARE) small molecule agonists: qHTS cell viability counter screen in human keratinocytes (AID 1919968; active means well fitted curve in the direction sought with a large enough effect in the repeat runs; an effect the other way counts as inactive or inconclusive; further: nearly all actives have a fitted effect of over 55% in size). The procedure, abridged: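 Parallel cytotoxicity read: KeratinoSens HaCaT cells, compound treatment 23 h, viability by CellTiter-Fluor fluorescence 1 h post-reagent.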
A short description of experiment [2]: Nuclear factor erythroid 2-related factor 2/antioxidant responsive element (Nrf2/ARE) small molecule agonists: luciferase reporter gene qHTS assay in human keratinocytes (AID 1919969; further: nearly all actives have a fitted effect of over 35% in size). (In a reporter assay the amount or activity of a reporter protein is the signal.)
Experiment [3] has as its target Gonadotropin-releasing hormone receptor (Homo sapiens) (UniProt P30968). Put plainly: Human gonadotropin-releasing hormone receptor (GnRHR) small molecule agonists, calcium flux assay in GnRHR-HEK293 cells (AID 1920063). Further: nearly all actives have a fitted effect of over 35% in size. The method in brief: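 Calcium flux, agonist mode, human GnRHR stably integrated in HEK293; dye 1 h at 37 C before compound; Ex/Em=480/540 kinetic read, 3 min; 15 concentrations, triplicate.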

Experiment [4] deals with KiSS-1 receptor (Homo sapiens) (UniProt Q969F8). Put plainly: Human kisspeptin (KISS1R) small molecule agonists, calcium flux assay in KISS1R-HEK293 cells (AID 1920064; active means well fitted curve in the direction sought with a large enough effect in the repeat runs; an effect the other way counts as inactive or inconclusive). The method in brief: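 Triplicate 15-concentration series were applied to dye-loaded human KISS1R HEK293 cells, and agonist-evoked calcium fluorescence was captured for 3 min.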
Background: Calcium assays in cells follow changes in intracellular calcium, usually with a dye or a luminescent sensor.

A short description of experiment [5]: G protein-coupled receptor (GPCR) small molecule agonists, calcium flux assay: HEK293 wild type cell line counter screen (AID 1920065). The procedure, abridged: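 Non-specific calcium responders were flagged by adding DMSO-dissolved compounds to dye-loaded cells and reading 480/540 nm fluorescence each second for 3 min; ATP served as positive control.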
The nature of experiment [6]: p53 small molecule agonists, cell-based qHTS assay with human liver microsomes (AID 1963577).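 Further: p53 response element beta-lactamase reporter cells with liver microsomes plus NADPH.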 The method in brief:
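In this qHTS, p53 response-element beta-lactamase cells receive test compound together with a microsome/NADPH activating system (0.5 mg/mL final each) and are incubated 16 h at 37 C before LiveBLAzer fluorescence detection.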

The nature of experiment [7]: p53 small molecule agonists, cell-based qHTS assay with rat liver microsomes (AID 1963578). The procedure, abridged: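 Agonist mode in p53RE-bla reporter cells, with compounds co-incubated 16 h at 37 C alongside 0.5 mg/mL rat liver microsomes and 0.5 mg/mL NADPH (final), followed by a 2 h LiveBLAzer detection step.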
Experiment [8] can be described thus: p53 small molecule agonists, cell-based qHTS assay with human liver microsomes: qHTS cell viability counter screen (AID 1963579). Further: nearly all actives have a fitted effect of over 45% in size. The method in brief:
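Metabolically activated exposure: compounds, human liver microsomes and NADPH (0.5 mg/mL final apiece) were added to p53RE-bla cells seeded 5 h earlier, left 16 h at 37 C, and then assessed for viability by CellTiter-Glo luminescence.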
(In general: qHTS replaces the single test concentration by a dilution series.)

Experiment [9] in a line: p53 small molecule agonists, cell-based qHTS assay with rat liver microsomes: qHTS cell viability counter screen (AID 1963580). Further: nearly all actives have a fitted effect of over 45% in size. The method in brief:
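Rat liver microsome (0.5 mg/mL final) and NADPH (0.5 mg/mL final) co-incubation with compounds for 16 h at 37 C on HCT-116 p53RE-bla cells; cytotoxicity taken from intracellular ATP luminescence.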

A short description of experiment [10]: p53 small molecule agonists, cell-based qHTS assay: qHTS cell viability counter screen (AID 1963581). Further: nearly all actives have a fitted effect of over 45% in size. The procedure, abridged:
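Multiplexed with the reporter read, a CellTiter-Glo step (30 min, room temperature) gauges ATP-based viability of HCT-116 p53RE-bla cells after 16 h compound incubation at 37 C.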

Experiment [11] can be described thus: p53 small molecule agonists, cell-based qHTS assay (AID 1963582; active means well fitted activation curve with a large enough effect in the signal ratio in the repeat runs, not every such curve was filed as active; the % refers to the signal ratio). The method in brief:
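Beta-lactamase reporter cells (p53RE-bla) treated with compounds for 16 h at 37 C; FRET substrate, 2 h, room temperature; fluorescence intensity.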

Experiment [12] deals with 5-hydroxytryptamine receptor 2A (Homo sapiens) (UniProt P28223). Put plainly: 5-hydroxytryptamine receptor 2A (HTR2A) small molecule antagonists, cell-based qHTS assay (AID 1963586). Further: nearly all actives have a fitted effect of over 45% in size. The method in brief: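 CHO cells stably expressing human HTR2A were plated for 18 h at 37 C, then loaded with calcium dye for 1 h. Compounds were preincubated 5 min at room temperature before DOI (4 nM solution) was added. Kinetic fluorescence was read for 3 min.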

For experiment [13] the target is unchanged. Put plainly: 5-hydroxytryptamine receptor 2A (HTR2A) small molecule agonists, cell-based qHTS assay (AID 1963587). Further: nearly all actives have a fitted effect of over 30% in size. The procedure, abridged:
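Kinetic calcium-flux fluorescence (2 min, 1 sec intervals) after compound addition in agonist mode. HTR2A-CHO cells were cultured 18 h, then dye-loaded 1 h at 37 C.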

In experiment [14] the target is Muscarinic acetylcholine receptor M1 (Homo sapiens) (UniProt P11229). Put plainly: Cholinergic receptor muscarinic 1 (CHRM1) small molecule antagonists, cell-based qHTS assay (AID 1963588). Further: nearly all actives have a fitted effect of over 40% in size. The method in brief:
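Compounds were tested at 15 concentrations in three independent runs. Dye-loaded CHRM1-CHO cells were exposed 5 min at room temperature before stimulation by acetylcholine added at 50nM. Intracellular calcium was read kinetically on FDSS for 3 min.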

Experiment [15] shares this target. Put plainly: Cholinergic receptor muscarinic 1 (CHRM1) small molecule agonists, cell-based qHTS assay (AID 1963589). Further: nearly all actives have a fitted effect of over 35% in size. The procedure, abridged: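 qHTS, 15-point titration, 3 independent runs: compounds pin-transferred onto dye-loaded CHRM1-CHO cells (human M1), calcium fluorescence followed every second to detect agonism.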
The nature of experiment [16]: cAMP Responsive Elements (CRE) small molecule agonists, cell-based qHTS assay (AID 1963590). The procedure, abridged: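 Quantitative HTS for CRE agonists: HEK 293T CRE-bla cells, overnight plating, 3 h compound incubation at 37 C/5% CO2, then 2 h room-temperature LiveBLAzer B/G FRET substrate loading.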
A short description of experiment [17]: cAMP Responsive Elements (CRE) small molecule antagonists, cell-based qHTS assay (AID 1963591; active means well fitted inhibition curve with a large enough effect in the signal ratio in the repeat runs, not every such curve was filed as active; the % refers to the signal ratio). The procedure, abridged:
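Fluorescence intensity from cleaved LiveBLAzer B/G substrate (2 h, room temperature) quantified CRE-bla activity in HEK 293T cells exposed 3 h to compound with 0.25 uM final NKH477.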

For experiment [18], the target named is Beta-2 adrenergic receptor (Homo sapiens) (UniProt P07550). Put plainly: Adrenergic beta2 receptor (ADRB2) small molecule antagonists, cell-based qHTS assay (AID 1963592). Further: nearly all actives have a fitted effect of over 50% in size. Further: potency means the concentration at half of the fitted maximal effect. The method in brief: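 Assay format: CHO-ADRB2 cells, 18-20hr seeding at 37C/5% CO2, then compound plus 1nM isoproterenol agonist mix for 0.5hr RT. Homogeneous time-resolved fluorescence cAMP detection after 1hr, expressed as 665/615 nm ratio.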

Experiment [19] addresses D(2) dopamine receptor (Homo sapiens) (UniProt P14416). Put plainly: Dopamine D2 receptor (DRD2) small molecule agonists, cell-based qHTS assay (AID 1963594). Further: nearly all actives have a fitted effect of over 35% in size. The method in brief:
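cAMP accumulation in DRD2-HEK293 cells measured by HTRF after 1 h detection; compounds added 10 min before NKH477 (200nM […]) forskolin-analogue stimulation, 30 min at room temperature, with Ro20-1724 present at 0.1 mM final.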

Experiment [20] shares this target. Put plainly: Dopamine D2 receptor (DRD2) small molecule antagonists, cell-based qHTS assay (AID 1963595; active means well fitted inhibition curve with a large enough effect in the signal ratio in the repeat runs, with a control signal flat; the % refers to the signal ratio). The method in brief:
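Cells were plated and grown for 24 h at 37 °C. Ro20-1724 (0.1 mM final) went in first, then compound for 10 min. NKH477 (200 nM) with quinpirole (12 nM) followed for 30 min at RT, then HTRF detection reagents for 1 h.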

Chain of D(2) dopamine receptor (Homo sapiens) (P14416 whole entry, looked up): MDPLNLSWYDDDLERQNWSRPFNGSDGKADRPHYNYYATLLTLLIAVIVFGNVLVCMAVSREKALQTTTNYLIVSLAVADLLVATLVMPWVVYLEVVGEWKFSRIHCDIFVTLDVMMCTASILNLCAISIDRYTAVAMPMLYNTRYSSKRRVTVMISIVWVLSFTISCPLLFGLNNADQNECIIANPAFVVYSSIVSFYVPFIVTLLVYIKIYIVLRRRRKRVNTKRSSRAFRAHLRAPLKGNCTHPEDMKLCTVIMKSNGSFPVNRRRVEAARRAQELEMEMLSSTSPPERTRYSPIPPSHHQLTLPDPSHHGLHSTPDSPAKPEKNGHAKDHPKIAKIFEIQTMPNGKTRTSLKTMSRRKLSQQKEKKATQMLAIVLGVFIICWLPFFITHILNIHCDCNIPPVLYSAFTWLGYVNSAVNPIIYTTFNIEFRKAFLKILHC
Chain of Gonadotropin-releasing hormone receptor (Homo sapiens) (P30968 whole entry, looked up): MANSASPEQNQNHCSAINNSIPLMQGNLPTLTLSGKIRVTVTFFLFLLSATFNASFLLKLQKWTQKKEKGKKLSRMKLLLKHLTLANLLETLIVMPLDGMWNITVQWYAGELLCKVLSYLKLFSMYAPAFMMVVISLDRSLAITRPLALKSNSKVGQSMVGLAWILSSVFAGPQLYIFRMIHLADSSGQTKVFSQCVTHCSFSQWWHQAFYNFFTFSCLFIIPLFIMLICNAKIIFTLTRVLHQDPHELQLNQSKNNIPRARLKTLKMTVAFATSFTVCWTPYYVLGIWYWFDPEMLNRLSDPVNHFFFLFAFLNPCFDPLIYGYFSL
Chain of KiSS-1 receptor (Homo sapiens) (Q969F8 whole entry, looked up): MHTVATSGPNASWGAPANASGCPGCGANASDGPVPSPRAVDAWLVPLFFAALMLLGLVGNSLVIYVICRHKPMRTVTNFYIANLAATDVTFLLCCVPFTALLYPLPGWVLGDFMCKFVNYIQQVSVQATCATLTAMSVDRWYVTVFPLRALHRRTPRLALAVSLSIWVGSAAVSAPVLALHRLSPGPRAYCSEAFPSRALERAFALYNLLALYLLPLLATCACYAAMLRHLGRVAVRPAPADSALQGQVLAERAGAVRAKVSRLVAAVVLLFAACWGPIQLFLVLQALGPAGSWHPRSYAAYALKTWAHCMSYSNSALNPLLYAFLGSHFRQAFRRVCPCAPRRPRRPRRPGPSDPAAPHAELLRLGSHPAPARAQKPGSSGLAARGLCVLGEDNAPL
Chain of Beta-2 adrenergic receptor (Homo sapiens) (P07550 whole entry, looked up): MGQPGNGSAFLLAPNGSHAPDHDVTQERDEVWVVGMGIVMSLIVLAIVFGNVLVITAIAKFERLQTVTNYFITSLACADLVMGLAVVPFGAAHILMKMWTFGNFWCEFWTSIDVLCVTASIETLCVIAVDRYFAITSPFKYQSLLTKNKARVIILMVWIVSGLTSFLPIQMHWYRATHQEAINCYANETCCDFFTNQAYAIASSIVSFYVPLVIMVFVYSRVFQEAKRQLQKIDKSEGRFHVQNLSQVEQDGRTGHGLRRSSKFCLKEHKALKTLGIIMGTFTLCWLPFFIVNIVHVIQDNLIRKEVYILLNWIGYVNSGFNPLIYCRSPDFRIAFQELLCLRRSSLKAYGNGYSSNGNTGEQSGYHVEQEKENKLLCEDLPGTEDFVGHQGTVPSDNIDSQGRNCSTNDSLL
Chain of Muscarinic acetylcholine receptor M1 (Homo sapiens) (P11229 whole entry, looked up): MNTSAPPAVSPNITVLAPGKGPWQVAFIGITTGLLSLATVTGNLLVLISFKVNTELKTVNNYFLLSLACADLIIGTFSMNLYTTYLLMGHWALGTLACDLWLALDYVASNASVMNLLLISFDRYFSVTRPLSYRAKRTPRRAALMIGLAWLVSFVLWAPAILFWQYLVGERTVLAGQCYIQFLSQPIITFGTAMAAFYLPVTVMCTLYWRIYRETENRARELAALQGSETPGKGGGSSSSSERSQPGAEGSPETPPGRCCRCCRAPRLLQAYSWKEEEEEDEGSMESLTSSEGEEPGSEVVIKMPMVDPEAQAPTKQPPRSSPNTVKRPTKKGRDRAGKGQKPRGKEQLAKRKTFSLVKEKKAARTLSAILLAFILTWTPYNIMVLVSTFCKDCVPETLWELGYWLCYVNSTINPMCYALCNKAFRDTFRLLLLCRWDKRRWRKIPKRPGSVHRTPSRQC
Chain of 5-hydroxytryptamine receptor 2A (Homo sapiens) (P28223 whole entry, looked up): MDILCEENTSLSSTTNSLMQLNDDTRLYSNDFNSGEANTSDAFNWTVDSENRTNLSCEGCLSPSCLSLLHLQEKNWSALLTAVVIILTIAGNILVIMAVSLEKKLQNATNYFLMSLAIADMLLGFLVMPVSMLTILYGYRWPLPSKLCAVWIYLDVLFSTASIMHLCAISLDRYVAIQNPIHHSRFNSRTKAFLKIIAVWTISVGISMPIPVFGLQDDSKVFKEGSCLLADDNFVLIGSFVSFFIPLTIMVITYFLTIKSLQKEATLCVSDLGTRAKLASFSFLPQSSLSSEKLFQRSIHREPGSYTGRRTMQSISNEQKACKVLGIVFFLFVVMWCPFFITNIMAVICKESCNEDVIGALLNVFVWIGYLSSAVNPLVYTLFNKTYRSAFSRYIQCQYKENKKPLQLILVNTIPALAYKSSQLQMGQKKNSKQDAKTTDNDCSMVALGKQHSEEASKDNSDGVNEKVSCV

For `COC(=O)c1ccccc1C(=O)OC`, the Potency entry in experiment [1], in experiment [2], in experiment [3], in experiment [4], in experiment [5] and in [6] was “inactive” in each case. For the same compound, the Potency result in [7], in experiment [8], in [9], in experiment [10], in experiment [11] and in experiment [12] was “inactive” throughout. Further, the Potency result in experiment [13], in [14], in experiment [15], in experiment [16], in experiment [17] and in experiment [18] was “inactive” each time. Moreover, the Potency entry in [19] and in experiment [20] was “inactive” each time.

Consider `ClCc1ccccn1`, for which the Potency result in experiment [1], in experiment [2], in experiment [3], in [4], in experiment [5] and in experiment [6] was “inactive” throughout. The Potency entry in [7], in experiment [8], in experiment [9], in [10], in [11] and in experiment [12] was “inactive” throughout. Also, the Potency entry in [13], in experiment [14], in experiment [15], in experiment [16], in experiment [17] and in [18] was “inactive” throughout. Also, the Potency result in experiment [19] and in [20] was “inactive” throughout.

For the compound `CCCCN(CCCCO)N=O`, the Potency entry in [1], in experiment [2], in experiment [3], in [4], in [5] and in experiment [6] was “inactive” throughout. In addition, the Potency result in [7], in [8], in experiment [9], in [10], in experiment [11] and in [12] was “inactive” each time. The Potency entry in experiment [13], in [14], in experiment [15], in experiment [16], in experiment [17] and in experiment [18] was “inactive” in each case. The Potency entry in experiment [19] and in [20] was “inactive” throughout.

With `C/C=C/CC#N`, the Potency entry in experiment [1], in experiment [2], in [3], in experiment [4], in experiment [5] and in experiment [6] was “inactive” in each case. For the same compound, the Potency entry in experiment [7], in [8], in experiment [9], in experiment [10], in experiment [11] and in experiment [12] was “inactive” each time. In addition, the Potency result in [13], in experiment [14], in experiment [15], in experiment [16], in experiment [17] and in [18] was “inactive” in each case. The Potency entry in experiment [19] and in [20] was “inactive” throughout.

`CCCCCCI`: the Potency entry in experiment [1], in experiment [2], in [3], in [4], in experiment [5] and in experiment [6] was “inactive” in each case. For the same compound, the Potency entry in [7], in experiment [8], in experiment [9], in experiment [10], in experiment [11] and in experiment [12] was “inactive” throughout. In addition, the Potency entry in experiment [13], in experiment [14], in experiment [15], in [16], in experiment [17] and in experiment [18] was “inactive” in each case. Besides, the Potency entry in [19] and in experiment [20] was “inactive” in each case.

Take `O=NN(c1ccccc1)c1ccccc1`: the Potency entry in experiment [1], in [2], in experiment [3], in experiment [4], in experiment [5] and in [6] was “inactive” each time. In addition, the Potency result in experiment [7], in experiment [8], in [9], in experiment [10], in experiment [11] and in experiment [12] was “inactive” each time. Also, the Potency result in [13], in [14], in experiment [15], in experiment [16], in experiment [17] and in experiment [18] was “inactive” in each case. Also, the Potency result in [19] and in [20] was “inactive” in each case.

Turning to `Cn1cc(-c2ccccc2)c(=O)c(-c2cccc(C(F)(F)F)c2)c1`, the Potency result in experiment [1], in experiment [2], in [3], in [4], in [5] and in [6] was “inactive” throughout. Moreover, the Potency entry in experiment [7], in experiment [8], in experiment [9], in experiment [10], in experiment [11] and in experiment [12] was “inactive” throughout. Further, the Potency entry in [13], in [14], in experiment [15], in experiment [16], in [17] and in experiment [19] was “inactive” throughout. The Potency result in experiment [20] was “inactive”. The Potency in experiment [18] is 29.9 µM (active) and inactive.

For the compound `CC(=O)CCC(C)=O`, the Potency result in experiment [1], in experiment [2], in experiment [3], in [4], in experiment [5] and in [6] was “inactive” in each case. Further, the Potency entry in [7], in experiment [8], in [9], in experiment [10], in [11] and in experiment [12] was “inactive” each time. In addition, the Potency result in experiment [13], in [14], in experiment [15], in experiment [16], in [17] and in experiment [18] was “inactive” each time. In addition, the Potency entry in experiment [19] and in experiment [20] was “inactive” in each case.
